PubChem BioAssay (EPA / NIEHS)
Active and inactive are the calls of the source. The calls were made as follows: active = hit-call score of the fitted dose curve at least 0.9, where 1 is the maximum; inactive = score below 0.9.

Assays:
[1] = read-out: Interleukin-1 alpha (IL1a), IL1A (gene 3552); experiment: BSK_KF3CT_IL1a: BioMAP Diversity Plus: KF3CT Assay for Interleukin-1 alpha (IL1a) Biomarker Activity (AID 2283070); conditions: primary human keratinocytes with fibroblasts; actives raise or lower the signal
Outline: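 Readout is IL-1a level by ELISA, compared bidirectionally with DMSO as baseline. Cells: human keratinocytes co-cultured with foreskin fibroblasts, harvested 24 h post-dose.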

[2] = read-out: TIMP metallopeptidase inhibitor 2 (TIMP2), TIMP2 (gene 7077); experiment: BSK_KF3CT_TIMP2: BioMAP Diversity Plus: KF3CT Assay for TIMP metallopeptidase inhibitor 2 (TIMP2) Biomarker Activity (AID 2283071); conditions: primary human keratinocytes with fibroblasts; actives raise or lower the signal
Outline: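 Chemicals were dosed onto human skin primary co-cultures of keratinocytes and foreskin fibroblasts, and TIMP-2 was measured by ELISA after 24 hours. Activity in either direction was fitted relative to DMSO.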

[3] = read-out: Transforming growth factor beta 1 (TGFb1), TGFB1 (gene 7040); experiment: BSK_KF3CT_TGFb1: BioMAP Diversity Plus: KF3CT Assay for Transforming growth factor beta 1 (TGFb1) Biomarker Activity (AID 2283072); conditions: primary human keratinocytes with fibroblasts; actives raise or lower the signal
Outline: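 KF3CT co-culture (keratinocytes + fibroblasts), 24 h exposure → TGF-b1 ELISA → bidirectional fit, DMSO = baseline. Parallel SRB total-protein staining (0.1% SRB, 10% TCA fixation, 560 nm) for cytotoxicity.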

[4] = read-out: C-C motif chemokine 2 (Homo sapiens) (UniProt P13500); experiment: BSK_KF3CT_MCP1: BioMAP Diversity Plus: KF3CT Assay for Monocyte Chemoattractant Protein 1 (MCP1/CCL2) Biomarker Activity (AID 2283073); conditions: primary human keratinocytes with fibroblasts; actives raise or lower the signal
Outline: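 Keratinocytes and foreskin fibroblasts were co-cultured, dosed with chemical, and sampled 24 h later. MCP-1 was quantified by ELISA, and the endpoint was analyzed with bidirectional fitting using DMSO as negative control.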

[5] = read-out: Matrix Metallopeptidase 9 (MMP9), MMP9 (gene 4318); experiment: BSK_KF3CT_MMP9: BioMAP Diversity Plus: KF3CT Assay for Matrix Metallopeptidase 9 (MMP9) Biomarker Activity (AID 2283074); conditions: primary human keratinocytes with fibroblasts; actives raise or lower the signal;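 as to AC50: MMP9 protein level quantified by ELISA in the co-culture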
Outline: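 Values come from bidirectional fitting relative to DMSO of MMP-9 levels, which were measured by ELISA. Measurements were taken 24 h after chemical dosing of a keratinocyte and foreskin fibroblast co-culture.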

CD40, CD40 (gene 958) [6] = experiment: BSK_LPS_CD40: BioMAP Diversity Plus: LPS Assay for CD40 Biomarker Activity (AID 2283076); conditions: primary human HUVEC with PBMC; actives raise or lower the signal
Outline: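 CD40 signal, measured by ELISA, is fitted in both directions relative to DMSO vehicle. The system is an LPS-driven human vascular primary co-culture of endothelial cells and PBMC, sampled 24 h after compound addition.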

[7] = read-out: E-selectin (Homo sapiens) (UniProt P16581); experiment: BSK_LPS_Eselectin: BioMAP Diversity Plus: LPS Assay for Eselectin Biomarker Activity (AID 2283077); conditions: primary human HUVEC with PBMC; actives raise or lower the signal
Outline: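 Signal of E-selectin, detected by ELISA, served as the endpoint; cells were umbilical vein endothelium with PBMC, read 24 h after treatment. DMSO defined baseline, and both increases and decreases were fitted.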

[8] = read-out: Interleukin-8 (IL8), CXCL8 (gene 3576); experiment: BSK_LPS_IL8: BioMAP Diversity Plus: LPS Assay for Interleukin-8 (IL8) Biomarker Activity (AID 2283078); conditions: primary human HUVEC with PBMC; actives raise or lower the signal
Outline: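 Endothelial cells and PBMC from human donors are co-cultured, treated with chemicals and LPS, then assayed for IL-8 by ELISA after 24 h. Parallel SRB staining (0.1% SRB after 10% TCA fixation, 560 nm) flags cytotoxicity.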

[9] = BSK_LPS_SRB: Viability Assessment in the BioMAP Diversity Plus: LPS Assay (AID 2283079); conditions: primary human HUVEC with PBMC;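 also: total protein by sulforhodamine B absorbance as a cytotoxicity measure; measured one day after compound addition; fitted in both directions against DMSO so loss or gain of signal counts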
Outline: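 Overt cytotoxicity was gauged by sulforhodamine B total-protein staining in a primary human vascular endothelial and mononuclear cell co-culture 24 h post-dosing. Activity was fitted in both directions relative to DMSO.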

[10] = read-out: Interleukin-1 alpha (IL1a), IL1A (gene 3552); experiment: BSK_LPS_IL1a: BioMAP Diversity Plus: LPS Assay for Interleukin-1 alpha (IL1a) Biomarker Activity (AID 2283080); conditions: primary human HUVEC with PBMC; actives raise or lower the signal
Outline: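 Measured: IL-1 alpha via ELISA at 24 h in LPS-activated human umbilical vein endothelium–PBMC co-culture. Baseline: DMSO, bidirectional fitting.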

[11] = read-out: Monocyte Chemoattractant Protein-1 (MCP1), CCL2 (gene 6347); experiment: BSK_LPS_MCP1: BioMAP Diversity Plus: LPS Assay for Monocyte Chemoattractant Protein-1 (MCP1) Biomarker Activity (AID 2283081); conditions: primary human HUVEC with PBMC; actives raise or lower the signal
Outline: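 LPS-stimulated HUVEC/PBMC co-culture; chemical, 24 h; MCP-1 by ELISA; bidirectional fit vs DMSO; cytotoxicity via SRB (0.1% stain, 10% TCA fix, 560 nm) in parallel wells.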

[12] = BSK_LPS_PGE2: BioMAP Diversity Plus: LPS Assay for Prostaglandin E2 (PGE2) Biomarker Activity (AID 2283082); conditions: primary human HUVEC with PBMC; actives raise or lower the signal;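 as to AC50: secreted prostaglandin E2 measured by ELISA in LPS-stimulated co-culture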
Outline: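 Compounds were added to the LPS co-culture of endothelium and PBMC, and PGE2 was measured by ELISA after 24 h. Responses in either direction were fitted with DMSO as baseline.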

[13] = read-out: Macrophage colony-stimulating factor (MCSF), CSF1 (gene 1435); experiment: BSK_LPS_MCSF: BioMAP Diversity Plus: LPS Assay for Macrophage colony-stimulating factor (MCSF) Biomarker Activity (AID 2283083); conditions: primary human HUVEC with PBMC; actives raise or lower the signal
Outline: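 Compound is added to a human vascular primary co-culture of umbilical vein endothelium and blood mononuclear cells. After 24 h, M-CSF is quantified by ELISA. Signal changes are fitted in both directions against DMSO.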

[14] = read-out: Tissue Factor, F3 (gene 2152); experiment: BSK_LPS_TissueFactor: BioMAP Diversity Plus: LPS Assay for Tissue Factor Biomarker Activity (AID 2283084); conditions: primary human HUVEC with PBMC; actives raise or lower the signal
Outline: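 In this co-culture system of umbilical vein endothelium with PBMC, stimulated with LPS, cell-surface CD142 is detected by ELISA at 24 h. Endpoint values derive from bidirectional fitting, DMSO serving as baseline.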

[15] = read-out: Tumor necrosis factor (Homo sapiens) (UniProt P01375); experiment: BSK_LPS_TNFa: BioMAP Diversity Plus: LPS Assay for Tumour Necrosis Factor alpha (TNFa) Biomarker Activity (AID 2283085); conditions: primary human HUVEC with PBMC; actives raise or lower the signal;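 as to AC50: TNFa protein level quantified by ELISA in the co-culture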
Outline: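 Cells (umbilical vein endothelium plus peripheral blood mononuclear cells) were dosed with chemical, incubated 24 h, then TNFa was quantified by ELISA; values derive from bidirectional fitting with DMSO as baseline.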

[16] = read-out: Vascular cell adhesion molecule 1 (VCAM1), VCAM1 (gene 7412); experiment: BSK_LPS_VCAM1: BioMAP Diversity Plus: LPS Assay for Vascular cell adhesion molecule 1 (VCAM1) Biomarker Activity (AID 2283086); conditions: primary human HUVEC with PBMC; actives raise or lower the signal
Outline: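 Cells are dosed in an LPS-stimulated endothelial/mononuclear co-culture and, after 24 h, VCAM-1 is quantified by ELISA. Activity in either direction is fitted relative to the DMSO negative control.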

CD40, CD40 (gene 958) [17] = experiment: BSK_SAg_CD40: BioMAP Diversity Plus: SAg Assay for CD40 Biomarker Activity (AID 2283088); conditions: primary human HUVEC with PBMC; actives raise or lower the signal
Outline: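 Fluorescence ELISA read-out of CD40 from umbilical vein endothelium plus peripheral blood mononuclear cells, sampled 24 h after dosing. Values come from bidirectional curve fitting with DMSO as baseline.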

CD38, CD38 (gene 952) = experiment: BSK_SAg_CD38: BioMAP Diversity Plus: SAg Assay for CD38 Biomarker Activity (AID 2283087); conditions: primary human HUVEC with PBMC; actives raise or lower the signal
Outline: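 CD38 quantified by ELISA (fluorescence) in a superantigen-activated endothelial cell–PBMC co-culture at 24 h post-dose. Activity fitted in both directions relative to DMSO; parallel SRB and Alamar Blue cytotoxicity read-outs.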

CD69, CD69 (gene 969) = experiment: BSK_SAg_CD69: BioMAP Diversity Plus: SAg Assay for CD69 Biomarker Activity (AID 2283089); conditions: primary human HUVEC with PBMC; actives raise or lower the signal
Outline: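 Values derive from bidirectional fitting relative to DMSO vehicle. Cells: umbilical vein endothelium plus peripheral blood mononuclear cells, treated 24 h before fluorescent ELISA for CD69.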

[18] = read-out: urokinase plasminogen activator (uPA), PLAU (gene 5328); experiment: BSK_KF3CT_uPA: BioMAP Diversity Plus: KF3CT Assay for urokinase plasminogen activator (uPA) Biomarker Activity (AID 2283075); conditions: primary human keratinocytes with fibroblasts; actives raise or lower the signal
Outline: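 Values derive from bidirectional fitting against DMSO controls. Keratinocyte/foreskin fibroblast co-cultures received chemical; 24 h later uPA was detected by ELISA, with SRB total-protein staining in parallel wells for overt cytotoxicity.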

Measured: AC50

Chain of E-selectin (Homo sapiens) (P16581 whole entry, looked up): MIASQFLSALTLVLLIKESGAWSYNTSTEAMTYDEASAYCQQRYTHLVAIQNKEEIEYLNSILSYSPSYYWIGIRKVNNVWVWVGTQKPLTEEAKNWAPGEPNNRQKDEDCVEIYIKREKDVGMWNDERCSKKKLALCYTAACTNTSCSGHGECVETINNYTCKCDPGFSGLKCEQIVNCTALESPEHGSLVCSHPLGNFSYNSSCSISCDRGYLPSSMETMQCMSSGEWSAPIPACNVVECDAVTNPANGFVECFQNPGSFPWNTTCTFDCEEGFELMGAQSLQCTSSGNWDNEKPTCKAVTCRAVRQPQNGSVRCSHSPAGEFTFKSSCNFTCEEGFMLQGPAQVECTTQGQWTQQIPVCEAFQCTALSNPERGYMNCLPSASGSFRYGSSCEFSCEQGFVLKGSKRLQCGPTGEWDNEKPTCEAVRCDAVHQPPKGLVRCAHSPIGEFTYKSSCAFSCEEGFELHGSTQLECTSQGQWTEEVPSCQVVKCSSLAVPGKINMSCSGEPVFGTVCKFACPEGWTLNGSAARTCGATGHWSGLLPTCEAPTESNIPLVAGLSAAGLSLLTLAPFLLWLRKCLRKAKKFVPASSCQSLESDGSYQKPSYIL
Chain of Tumor necrosis factor (Homo sapiens) (P01375 whole entry, looked up): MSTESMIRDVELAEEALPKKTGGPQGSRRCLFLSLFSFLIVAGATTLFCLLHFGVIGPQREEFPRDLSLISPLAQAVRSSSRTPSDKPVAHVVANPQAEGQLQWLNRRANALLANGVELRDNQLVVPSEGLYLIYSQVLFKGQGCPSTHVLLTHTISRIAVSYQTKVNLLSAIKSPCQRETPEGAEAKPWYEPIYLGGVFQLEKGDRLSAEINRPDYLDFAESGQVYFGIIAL

Cc1nc(-c2ccccn2)ncc1C(=O)Nn1cc(C)c2cc(F)ccc21
not listed: CD38, CD38 (gene 952) | CD69, CD69 (gene 969) | [18]
inactive: all other assays above

C=CN1CCCC1=O
not listed: [9] | CD38, CD38 (gene 952) | CD69, CD69 (gene 969) | [18]
inactive: all other assays above

CCCCCCOC(=O)CC(CC(=O)OCCCCCC)(OC(=O)CCC)C(=O)OCCCCCC
not listed: [18]
inactive: all other assays above

CCn1nc(C)c2c1C(=O)NCC(c1ccc(O)cc1)=N2
active: [15] 0.78 µM | CD38, CD38 (gene 952) 8.91 µM | CD40, CD40 (gene 958) [17] 20 µM
not listed: [9] | [18]
inactive: all other assays above

Cc1nccn1-c1ccc(Sc2cccc(C3(C(N)=O)CCOCC3)c2)cc1
active: [5] 20 µM | [16] 6.8 µM | CD40, CD40 (gene 958) [17] 4.56 µM
not listed: CD40, CD40 (gene 958) [6] | [9] | CD38, CD38 (gene 952) | CD69, CD69 (gene 969)
inactive: all other assays above

CCc1ccc(O)c(C(C)(C)C)c1
active: [1] 30.5 µM | [2] 36.5 µM | [3] 33.5 µM | [4] 36.8 µM | [5] 34.7 µM | [18] 35.3 µM | [12] 25.3 µM | [15] 36.6 µM | [16] 30.5 µM | CD38, CD38 (gene 952) 26.7 µM | CD40, CD40 (gene 958) [17] 36 µM
inactive: [7] | [8] | [10] | [11] | [13] | [14]

OCCOCCOCCO
not listed: [9] | CD38, CD38 (gene 952) | CD69, CD69 (gene 969) | [18]
inactive: all other assays above

OCC(CO)(CO)CO
not listed: [9] | [18]
inactive: all other assays above

Cc1cccc(O)c1C
not listed: CD38, CD38 (gene 952) | [18]
inactive: all other assays above

O=C(NO)C1(NS(=O)(=O)c2ccc(Oc3ccc(F)cc3)cc2)CCOCC1
active: [15] 3.97 µM
not listed: CD40, CD40 (gene 958) [6] | CD38, CD38 (gene 952) | CD69, CD69 (gene 969)
inactive: all other assays above

CCCOc1ccc(S(=O)(=O)N2CCN(CC)CC2)cc1-c1nc2c(CC)n(Cc3ccccn3)nc2c(=O)[nH]1
active: [15] 3.63 µM
not listed: CD40, CD40 (gene 958) [6] | CD38, CD38 (gene 952) | CD69, CD69 (gene 969)
inactive: all other assays above

O=S(=O)(O)c1ccc(N=Nc2c(O)ccc3cc(S(=O)(=O)O)ccc23)cc1
not listed: CD40, CD40 (gene 958) [6] | [9]
inactive: all other assays above

O=C(O)[C@H](O)[C@@H](O)C(=O)O
not listed: [9] | CD69, CD69 (gene 969) | [18]
inactive: all other assays above

OC[C@H]1O[C@@](CO)(O[C@H]2O[C@H](CO)[C@@H](O)[C@H](O)[C@H]2O)[C@@H](O)[C@@H]1O
not listed: [9] | [18]
inactive: all other assays above

CCCCCCCCN(C)C
not listed: CD40, CD40 (gene 958) [6] | CD38, CD38 (gene 952) | CD69, CD69 (gene 969)
inactive: all other assays above
